Test results published in PubChem BioAssay (EPA / NIEHS).
Records with an inconclusive call do not appear. Activity calls are given as the source filed them. How the source made its calls, unless noted: active means hit-call score of the fitted dose curve at least 0.9, where 1 is the maximum; inconclusive means response in the unintended direction; inactive means score below 0.9.

How the values were obtained:
[1] = target: Nucleoli Translocation, AR (gene 367) (UniProt P10275); assay: UPITT_HCI_U2OS_AR_TIF2_Nucleoli_Antagonist: University of Pittsburgh U2OS Androgen Receptor-Transcriptional Intermediary Factor 2 (AR-TIF2) Antagonism High Content Imaging Assay for Nucleoli Translocation (AID 2283997)
Nucleoli Translocation, AR (gene 367), sequence (P10275 whole entry, looked up): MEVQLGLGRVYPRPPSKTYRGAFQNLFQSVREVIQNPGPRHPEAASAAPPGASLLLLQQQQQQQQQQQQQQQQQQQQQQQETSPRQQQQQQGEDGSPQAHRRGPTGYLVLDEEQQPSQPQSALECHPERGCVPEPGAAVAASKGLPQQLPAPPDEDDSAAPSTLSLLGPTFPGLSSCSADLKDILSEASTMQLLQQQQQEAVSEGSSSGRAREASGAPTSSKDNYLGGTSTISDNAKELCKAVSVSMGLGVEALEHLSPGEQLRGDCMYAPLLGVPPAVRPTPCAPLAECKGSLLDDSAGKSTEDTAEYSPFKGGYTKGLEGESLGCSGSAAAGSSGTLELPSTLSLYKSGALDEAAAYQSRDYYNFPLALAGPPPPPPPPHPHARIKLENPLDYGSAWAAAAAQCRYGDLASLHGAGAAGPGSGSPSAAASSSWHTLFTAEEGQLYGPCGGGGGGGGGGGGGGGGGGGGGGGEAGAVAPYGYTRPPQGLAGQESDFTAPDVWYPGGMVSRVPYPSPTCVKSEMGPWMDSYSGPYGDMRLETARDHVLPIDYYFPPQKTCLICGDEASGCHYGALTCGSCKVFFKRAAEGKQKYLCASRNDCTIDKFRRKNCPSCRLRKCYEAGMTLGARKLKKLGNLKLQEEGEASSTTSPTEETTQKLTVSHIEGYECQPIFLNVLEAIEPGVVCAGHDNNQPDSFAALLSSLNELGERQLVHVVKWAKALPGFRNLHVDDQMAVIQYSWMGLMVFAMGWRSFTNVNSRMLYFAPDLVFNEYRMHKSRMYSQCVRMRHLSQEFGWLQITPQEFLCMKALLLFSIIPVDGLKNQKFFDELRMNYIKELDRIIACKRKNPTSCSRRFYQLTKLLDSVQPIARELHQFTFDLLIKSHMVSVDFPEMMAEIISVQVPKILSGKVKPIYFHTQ
Procedure, shortened: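 U2OS cells co-expressing red-fluorescent-tagged human AR and green-fluorescent-tagged TIF2, imaged by high-content microscopy for nucleolar red fluorescence. Antagonist mode against DHT; primary screen at 20 uM final (0.2% DMSO).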

[2] = target: Nucleoli Translocation, AR (gene 367) (UniProt P10275); assay: UPITT_HCI_U2OS_AR_TIF2_Nucleoli_Agonist: University of Pittsburgh U2OS Androgen Receptor-Transcriptional Intermediary Factor 2 (AR-TIF2) Agonism High Content Imaging Assay for Nucleoli Translocation (AID 2283998)
Procedure, shortened: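 Readout is red (AR-RFP) fluorescence localized to nucleoli, measured by high-content imaging and analysed for increase relative to DMSO. Compound series spanned 0.195 to 50 uM final in 0.5% DMSO.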

[3] = target: Ratio of Nucleoli Translocation and Cytoplasm, AR (gene 367) (UniProt P10275); assay: UPITT_HCI_U2OS_AR_TIF2_Nucleoli_Cytoplasm_Ratio_Agonist: University of Pittsburgh U2OS Androgen Receptor-Transcriptional Intermediary Factor 2 (AR-TIF2) Agonism High Content Imaging Assay for Ratio of Nucleoli Translocation and Cytoplasm (AID 2284000);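 further: hits raise the red nucleolar to cytoplasm ratio above vehicle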
Ratio of Nucleoli Translocation and Cytoplasm, AR (gene 367), sequence (P10275 whole entry, looked up): as above
Procedure, shortened: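 U2OS cells expressing RFP-tagged human AR and GFP-tagged TIF2; high-content imaging ratio of nucleolar to cytoplasmic red fluorescence, fitted as gain of signal vs DMSO. Single point at 20 uM final (0.2% DMSO); concentration-response 0.195-50 uM final (0.5% DMSO).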

[4] = CCTE_Harrill_HTTr_Apoptosis_DMEM_6hr: (Pilot) CCTE's 6-hour Apoptosis Assessment for the High-Throughput Transcriptomics (HTTr) Platform, in MCF-7 cells cultured in DMEM + 10% fetal bovine serum, Harrill Lab (AID 2283981; active means hit-call score of the fitted dose curve at least 0.9, where 1 is the maximum; inactive means score below 0.9)
Procedure, shortened: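 Caspase-3/7 activation read by high content imaging with CellEvent Caspase 3/7 Green in MCF-7 cells (DMEM + 10% FBS), 6 h after dosing; eight-point dilution series. Bidirectional fitting relative to DMSO baseline.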

[5] = CCTE_Harrill_HTTr_Apoptosis_DMEM_12hr: (Pilot) CCTE's 12-hour Apoptosis Assessment for the High-Throughput Transcriptomics (HTTr) Platform, in MCF-7 cells cultured in DMEM + 10% fetal bovine serum, Harrill Lab (AID 2283982; active means hit-call score of the fitted dose curve at least 0.9, where 1 is the maximum; inactive means score below 0.9)
Procedure, shortened: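 MCF-7 cells in DMEM + 10% FBS, exposed 12 h to an eight-point dilution series; caspase-3/7 activation imaged with CellEvent Green. Bidirectional fit versus DMSO.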

[6] = CCTE_Harrill_HTTr_Apoptosis_DMEM_24hr: (Pilot) CCTE's 24-hour Apoptosis Assessment for the High-Throughput Transcriptomics (HTTr) Platform, in MCF-7 cells cultured in DMEM + 10% fetal bovine serum, Harrill Lab (AID 2283983; active means hit-call score of the fitted dose curve at least 0.9, where 1 is the maximum; inactive means score below 0.9)
Procedure, shortened: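 MCF-7 cells in DMEM + 10% FBS, eight-point dilution series, 24 h exposure. Caspase-3/7 activation imaged by high-content imaging with CellEvent Caspase 3/7 Green. Bidirectional curve fitting against DMSO baseline.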

[7] = CCTE_Harrill_HTTr_Apoptosis_PRF_DMEM_6hr: (Pilot) CCTE's 6-hour Apoptosis Assessment for the High-Throughput Transcriptomics (HTTr) Platform, in MCF-7 cells cultured phenol red-free DMEM + 10% charcoal-stripped fetal bovine serum, Harrill Lab (AID 2283984; active means hit-call score of the fitted dose curve at least 0.9, where 1 is the maximum; inactive means score below 0.9)
Procedure, shortened: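 MCF-7 cells in phenol red-free DMEM + 10% charcoal-stripped FBS, eight-point dilution series, 6 h exposure. Caspase-3/7 activation imaged by high-content imaging with CellEvent Caspase 3/7 Green; bidirectional fit versus DMSO baseline.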

[8] = CCTE_Harrill_HTTr_Apoptosis_PRF_DMEM_24hr: (Pilot) CCTE's 24-hour Apoptosis Assessment for the High-Throughput Transcriptomics (HTTr) Platform, in MCF-7 cells cultured in phenol red-free DMEM + 10% charcoal-stripped fetal bovine serum, Harrill Lab (AID 2283986; active means hit-call score of the fitted dose curve at least 0.9, where 1 is the maximum; inactive means score below 0.9)
From the text: This is a cell-based assay that evaluates apoptosis using high content imaging to evaluate activation of caspase-3/7 using the CellEvent Caspase 3/7 Green detection reagent in 384-well format.One of seven assay components measured from the CCTE_Harrill_HTTr_Apoptosis assay. This was part of a pilot experiment. This is a cell-based assay that evaluates apoptosis in MCF-7 cells cultured in phenol red-free DMEM + 10% charcoal-stripped fetal bovine serum. High content imaging is used to evaluate activation of caspase-3/7 using the CellEvent Caspase 3/7 Green detection reagent. Measurements are taken at 24 hours after chemical dosing in 384-well format.The assay component endpoint CCTE_Harrill_HTTr_Apoptosis_PRF_DMEM_24hr was analyzed with bidirectional fitting relation to DMSO as the negative control and baseline of activity. Using a type of viability reporter, gain-of-signal activity can be used to evaluate activation of caspase-3/7 using the CellEvent Caspase 3/7 Green detection reagent to understand changes in apoptosis. To generalize the intended target to other relatable targets, this assay endpoint is annotated to cell cycle, where the subfamily is apoptosis.
Chemicals were tested in MCF7 cells in an eight point dilution series with a twenty-four hour exposure duration.

[9] = target: Ratio of Nucleoli Translocation and Cytoplasm, AR (gene 367) (UniProt P10275); assay: UPITT_HCI_U2OS_AR_TIF2_Nucleoli_Cytoplasm_Ratio_Antagonist: University of Pittsburgh U2OS Androgen Receptor-Transcriptional Intermediary Factor 2 (AR-TIF2) Antagonism High Content Imaging Assay for Ratio of Nucleoli Translocation and Cytoplasm (AID 2283999);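 further: antagonists lower the DHT-driven ratio of nucleolar to cytoplasmic red signal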
Procedure, shortened: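 High-content imaging quantifies the red nucleolar:cytoplasmic fluorescence ratio in U2OS cells with AR-RFP and TIF2-GFP. Final concentrations are 20 uM (screen) or 0.195–50 uM (dose response), analysed against DHT as baseline.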

DIO1 (gene 1733) = assay: CCTE_GLTED_hDIO1: CCTE's human Deiodinase 1 (DIO1) Inhibition Assay, Great Lakes Toxicology and Ecology Division (GLTED) Lab (AID 2283987);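 further: isolated human DIO1 enzyme in a cell-free setup rather than cells; enzyme activity read as free iodide liberated from substrate via Sandell-Kolthoff colorimetry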
Procedure, shortened: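 Inhibition of human deiodinase 1 is scored as reduced iodide liberation after a 3 h enzyme–chemical incubation, detected colorimetrically by the Sandell-Kolthoff reaction against DMSO controls.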

## OCCOCCOCCO
[1]
  outcome: inactive
[2]
  outcome: inactive
[3]
  outcome: inactive

## Cc1nc(-c2ccccn2)ncc1C(=O)Nn1cc(C)c2cc(F)ccc21
[1]
  outcome: inactive
[3]
  outcome: inactive

## CC(C)C(=O)Nc1ccc([N+](=O)[O-])c(C(F)(F)F)c1
[4]
  outcome: inactive
[5]
  outcome: inactive
[6]
  outcome: inactive
[7]
  outcome: inactive
[8]
  outcome: inactive

## CCCCCCOC(=O)CC(CC(=O)OCCCCCC)(OC(=O)CCC)C(=O)OCCCCCC
[1]
  outcome: inactive
[2]
  outcome: inactive
[3]
  outcome: inactive

## CCCCC(CC)C(=O)OCCOCCOCCOC(=O)C(CC)CCCC (stereo not given)
[1]
  outcome: inactive
[2]
  outcome: inactive
[9]
  outcome: inactive
[3]
  outcome: inactive

## CCN(CC)C(=S)SSC(=S)N(CC)CC
[1]
  AC50: 19.8 µM (active)
[2]
  AC50: 50 µM (active)
[9]
  AC50: 11.7 µM (active)
[3]
  AC50: 64.4 µM (active)

## OCc1ccccc1
[1]
  outcome: inactive
[9]
  outcome: inactive

## CCCCCCCCCCCCCCCCOS(=O)(=O)O
DIO1 (gene 1733)
  AC50: 44.5 µM (active)
[1]
  outcome: inactive

## CCCCOC(=O)c1ccccc1
[1]
  outcome: inactive
[2]
  outcome: inactive
[3]
  outcome: inactive

## COc1cc2c(c(OC)c1OC)-c1ccc(OC)c(=O)cc1[C@@H](NC(C)=O)CC2
[1]
  outcome: inactive
[2]
  outcome: inactive
[9]
  outcome: inactive
[3]
  outcome: inactive

## CCc1cccc(CC)c1N
[1]
  outcome: inactive
[2]
  outcome: inactive
[9]
  outcome: inactive
[3]
  outcome: inactive

## COCc1nnc(-c2ccc[n+]([O-])c2)n1-c1c(Cl)c(Cl)cc2[nH]c(=O)c(=O)[nH]c12
[3]
  outcome: inactive

## C=CCc1cc(S(=O)(=O)c2ccc(O)c(CC=C)c2)ccc1O
[2]
  AC50: 84 µM (active)
[9]
  outcome: inactive
[3]
  outcome: inactive

## COc1cc(C(C)C)c2c(c1)S(=O)(=O)N(COc1cc(=O)n3cccc(OCCN4CCCCC4)c3n1)C2=O
[1]
  AC50: 5.14 µM (active)
[2]
  outcome: inactive
[9]
  outcome: inactive
[3]
  outcome: inactive

## FC(F)C(F)(F)COCC1CO1 (stereo not given)
DIO1 (gene 1733)
  AC50: 19.8 µM (active)
